# Bioassay records: PubChem, several laboratories
# A selection: hits, their analogues and other compounds. The true share with any hit is near 1.5%.
# EBV gp42 inh: Epstein-Barr virus gp42 inhibitors, primary screen, biochemical, uHTS, fluorescence polarization | Glycoprotein 42 (Epstein-Barr virus (strain AG876)), Q1HVG2 | Fluorescence polarization binding assay, mP read-out | inhibition, % (tested at 21.74 µM) | actives 0.42% (n = 220,000) | AID 1085, 2008; in the data active means inhibition above about 50%
# MCL1-BIM inh: inhibitors of MCL1 binding to BIM-BH3, primary screen, biochemical, fluorescence polarization. Induced myeloid leukemia cell differentiation protein Mcl-1 (Homo sapiens), Q07820. GST-MCL1 / FITC-Bim-BH3 fluorescence polarization. inhibition, % at 10.9 µM. actives 0.68% (n = 320,000). AID 2057, 2009;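 active means inhibition above the mean inhibition of all tested compounds plus 3 SD, set per campaign, cut at about 40% in these data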;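 further: 0% = DMSO wells and 100% = unlabeled Bim-BH3 peptide control; higher means more loss of mP so more displacement of Bim peptide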
# GLD-1 TGE inh: GLD-1/TGE RNA complex disruptors, primary screen, biochemical, fluorescence polarization; purified GLD-1 + fluorescein TGE RNA; inhibition, % at 5.96 µM; actives 0.44% (n = 320,000);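 active means percent inhibition above a per-plate cutoff, the plate mean of test compounds plus 3 SD, cut at about 30% in these data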;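 further: 0% = DMSO wells with GLD-1 and probe and 100% = wells lacking GLD-1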
# MEX-5 binding: MEX-5 zinc finger RNA-binding disruptors – biochemical, C. elegans, fluorescence polarization, MLPCN library, primary screen. MEX-5/FITC-TCR2 RNA binding; stronger effect = lower value. Zinc finger protein mex-5 (Caenorhabditis elegans), Q9XUB2. actives 0.38% (n = 300,000). activity score (negative = inhibition of binding), % at 10 µM;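 active means inhibition past about -25% in most replicates, and total fluorescence under double the plate's negative control median, limit read from the data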;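 further: 0% = DMSO and -100% = 5 µM competing unlabeled TCR2 RNA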
# BCLXL inh: inhibitors of human Bcl-xL, primary screen, biochemical, fluorescence polarization, HTS; Bcl-2-like protein 1 (Homo sapiens), Q07817; GST-Bcl-xL / FITC-Bim BH3 peptide fluorescence polarization; inhibition, % at 10.9 µM; actives 0.7% (n = 320,000);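 active means inhibition above the mean of all tested compounds plus 3 SD, cutoff set per campaign, cut at about 30% in these data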;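 further: 0% = DMSO wells and 100% = unlabeled Bim-BH3 peptide competitor; inhibitors lower millipolarization by displacing the labeled peptide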
# E coli Lon inh: inhibitors of E. coli Lon protease, primary screen, biochemical, fluorescence polarization. AID 602123, 2011. actives 0.42% (n = 360,000). purified E. coli Lon protease. inhibition, % at 7.94 µM. P0A9M0; in the data active means inhibition above about 13%, passing the limit was not always enough;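 further: 0% = enzyme with probe and DMSO and 100% = no enzyme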
# Target sequence (P0A9M0 whole entry, looked up): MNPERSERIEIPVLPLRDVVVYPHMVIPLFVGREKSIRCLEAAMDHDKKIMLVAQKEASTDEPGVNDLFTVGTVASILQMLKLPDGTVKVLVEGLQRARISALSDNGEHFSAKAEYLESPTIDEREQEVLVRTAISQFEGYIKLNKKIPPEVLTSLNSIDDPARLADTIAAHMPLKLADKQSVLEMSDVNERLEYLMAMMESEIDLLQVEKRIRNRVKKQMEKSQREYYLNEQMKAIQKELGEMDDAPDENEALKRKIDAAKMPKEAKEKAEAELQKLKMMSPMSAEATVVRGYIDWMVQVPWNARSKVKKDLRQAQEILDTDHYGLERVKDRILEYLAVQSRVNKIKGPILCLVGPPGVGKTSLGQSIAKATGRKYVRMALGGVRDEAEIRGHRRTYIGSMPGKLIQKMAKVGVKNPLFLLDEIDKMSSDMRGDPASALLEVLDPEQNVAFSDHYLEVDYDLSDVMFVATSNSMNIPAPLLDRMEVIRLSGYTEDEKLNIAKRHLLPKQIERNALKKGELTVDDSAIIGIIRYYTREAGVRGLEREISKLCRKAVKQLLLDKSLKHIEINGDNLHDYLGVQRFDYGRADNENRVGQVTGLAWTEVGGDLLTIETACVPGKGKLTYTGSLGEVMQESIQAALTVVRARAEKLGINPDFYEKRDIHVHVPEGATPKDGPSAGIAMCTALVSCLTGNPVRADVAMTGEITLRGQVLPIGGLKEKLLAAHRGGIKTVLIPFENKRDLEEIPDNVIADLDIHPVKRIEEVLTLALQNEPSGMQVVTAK
# GLD1 RNA confirm: GLD-1/TGE RNA binding inhibitors, retest, confirmation, biochemical, fluorescence polarization, triplicate; shares compounds with GLD-1 TGE inh; GLD-1/FL-TGE RNA fluorescence polarization; inhibition, % at 5.96 µM; actives 10% (n = 550);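 active means average inhibition across triplicates above the hit cutoff set in the primary screen, cut at about 32% in these data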;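 further: 0% = GLD-1 with RNA probe and DMSO and 100% = wells lacking GLD-1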
# Active calls of the source: *; / = not tested or not shown.
SMILES,EBV gp42 inh,MCL1-BIM inh,GLD-1 TGE inh,MEX-5 binding,BCLXL inh,E coli Lon inh,GLD1 RNA confirm
C=CCN1C=C2C(=O)C(C)(OC(=O)C3CCCC3)C(=O)C=C2C=C1c1ccsc1 (configuration not stated),-4.3,38.2,31.8*,-6.2,31.2*,15.8,2.7
CC1CC(C)CN(C(=S)Nc2ccc(SC(F)F)cc2)C1 (configuration not stated),-0.1,0.1,42.7*,0.0,2.6,10.5,4.2
N#CC1=C(N)C2=CCCC[C@H]2[C@H](c2ccccc2)C1(C#N)C#N,27.6,41.6*,39.7*,-17.2,34.7*,3.5,-2.5
COc1cc([C@@H]2[C@H]3CNCC=C3C(C#N)=C(N)C2(C#N)C#N)ccc1OC(C)C,0.8,-12.7,-20.6,-8.3,-1.2,-62.3,/
CCCCN(C(=O)COC(=O)c1ccc(C=O)cc1)c1c(N)n(CCC)c(=O)[nH]c1=O,/,0.4,2.8,/,1.7,-3.3,/
CCN1CCN(C(=O)C(C)Nc2cc(Cl)c(OC)cc2OC)CC1 (configuration not stated),34.8,48.3*,35.7*,-16.6,53.3*,9.8,26.0
O=C(COc1ccc2c3c(c(=O)oc2c1)CCC3)N[C@@H](Cc1ccccc1)C(=O)O,/,5.7,2.3,1.2,8.1,-4.8,/
CN1CCC(N(C)C(=O)c2ccc(Cl)c(S(=O)(=O)N3CCc4ccccc43)c2)CC1,/,/,3.2,/,/,5.1,/
Cc1ccc(-c2nc(-c3ccncc3)no2)cc1C,/,5.3,37.2*,1.9,3.6,2.4,-1.8
COc1ccc(CCCNC(=O)C2CCC(=O)N(CCc3cccc(F)c3)C2)cc1 (configuration not stated),/,-2.6,2.0,3.0,0.5,-1.5,/
CN1c2cccc3cccc(c23)N(C)C1(C)C,-20.1,7.3,-5.6,1.0,10.4,10.2,/
Cc1c(O)ccc2cc(S(=O)(=O)c3ccccc3)c(=O)oc12,/,36.6,33.9*,-23.6,37.5*,-6.6,48.9*
COc1ccccc1N1C(=O)c2cccc3c(C(=O)O)ccc(c23)C1=O,-24.3,-3.9,-0.2,-0.6,5.0,-0.1,/
O=C(COC(=O)/C=C/c1cccc(Cl)c1)Nc1ccccc1-c1ccccc1,-11.6,4.9,47.4*,1.5,-1.2,/,-2.1
C=CCn1c(COc2ccc(OC)cc2)nnc1SC(C)C(=O)NC1CC1 (configuration not stated),/,-2.0,4.5,/,-3.2,-1.4,/
Cc1ccc2cccc(OCc3ccccc3)c2n1,-4.4,0.2,-2.6,-0.6,0.9,-0.9,/
CC(=O)c1c(C)[nH]c(C(=O)OCC(=O)Nc2cc(Cl)ccc2[N+](=O)[O-])c1C,-17.3,7.6,34.2*,2.1,1.6,7.5,6.8
CCOc1cc(CNCc2cccs2)cc(Br)c1OCC,-9.3,-5.7,37.4*,3.3,-0.7,6.4,6.5
CCCN(CC(=O)Nc1ccccc1C)C(=O)c1nn(CC)c(=O)c2ccccc12,/,4.8,1.4,/,4.9,0.2,/
Cc1cc(C)c(S(=O)(=O)NCc2ccc3c(c2)cc(C)n3C)c(C)c1,-3.3,-0.3,20.3,-0.2,-0.8,13.9,/
CN(C)c1ccc(C(=O)OCC(=O)NCCCc2ccccc2)cc1,/,-5.9,0.4,0.7,1.2,-1.0,/
CCN(Cc1ccccc1)C(=O)CCS(=O)(=O)c1ccc2c(c1)n(C)c(=O)c(=O)n2C,/,5.5,45.8*,2.5,5.0,6.1,0.8
O=C(CNC(=O)N1CC(=O)Nc2ccccc21)Nc1cccc(F)c1,/,5.2,-2.5,-1.1,0.9,-4.5,/
CC(=O)OCC1=C(C(=O)O)N2C(=O)C(NC(=O)c3ccc(COc4ccc(Cl)cc4)o3)C2SC1 (configuration not stated),-3.4,23.9,0.3,1.1,6.8,-7.4,/
O=C1CS/C(=C\[N+](=O)[O-])N1c1ccccc1,-20.8,-10.1,35.3*,-44.8*,0.9,-33.5,56.0*
SMILES,EBV gp42 inh,MCL1-BIM inh,GLD-1 TGE inh,MEX-5 binding,BCLXL inh,E coli Lon inh,GLD1 RNA confirm
COCCn1c(=NC(=O)c2ccc(S(=O)(=O)N3CCCc4ccccc43)cc2)sc2cc(S(C)(=O)=O)ccc21,-6.5,1.8,31.8*,2.2,4.4,-4.2,-7.7
COc1ccc(NC(=O)c2oc3ccccc3c2NC(=O)C2CCCO2)cc1OC (configuration not stated),-1.0,2.0,70.3*,0.0,4.4,1.1,-2.3
CC1(Cc2cc(Cl)ccc2C(F)(F)F)C(=O)Nc2cc(-c3ccccc3Cl)ccc21 (configuration not stated),/,/,/,/,/,-8.6,/
Cc1ccc(C2=Nc3ccccc3NC(C)(c3ccc(C)o3)C2)o1 (configuration not stated),-3.9,35.5,43.6*,-0.4,40.0*,13.9,-1.9
COC(=O)c1ccc(NC(=O)CSc2ccccc2)cc1,-15.8,32.0,36.7*,-0.8,37.9*,2.5,-6.2
O=C(OCCN1CCCCC1)c1c[nH]c2ccccc12,/,3.4,31.8*,/,10.3,0.2,-3.7
Cc1ccc(S(=O)(=O)N2CC=C(c3c(C)n(C)c4ccccc34)CC2)cc1,-14.8,28.3,14.5,0.4,16.9,1.5,/
CC(C)N1C(=O)C2ON(c3ccccc3)C(c3cccs3)C2C1=O (configuration not stated),5.1,10.3,37.6*,0.8,7.0,1.6,-5.3
O=c1cc(-c2ccccc2)nc2n1Cc1ccccc1-2,-10.6,1.1,3.8,1.8,1.8,-1.4,/
CC(C)[C@H](NC(=O)N1CCn2c1nc1ccccc12)C(=O)NCc1ccccc1Cl,/,5.4,0.7,-1.7,4.7,1.7,/
N#CC1=C(N)C2=CCCC[C@H]2[C@H](c2ccc(Br)cc2)C1(C#N)C#N,19.0,37.6,36.7*,/,39.8*,6.9,1.2
Cc1cc2oc(=O)cc(CN3CCOCC3)c2cc1C(C)C,/,3.2,0.5,1.4,2.3,-0.7,/
CCOC1=C2CN(S(=O)(=O)c3ccc(C)cc3)[C@H](c3ccccc3)C[C@@H]2N(S(=O)(=O)c2ccccc2C)[C@H](c2ccccc2)C1,/,/,/,/,/,-2.2,/
